# Assays:
# Experiment in all cases: yeast three-hybrid, YBZ-1, SC-Leu-His + 0.5 mM 3-AT, 4 days
# Conditions in all cases: tags: N-Gal4 AD-HA kept; label: inside an RPR1-promoter hybrid RNA with tandem MS2 sites; ssRNA
# PUM1 PUF domain R3-SRA = PUM1 PUF domain R3-SRA (Homo sapiens, UniProt Q14671 828-1176, C935S;Q939A)
# Summary of the method: (§1)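 Pumilio-1 PUF domain libraries, randomized at the three base-contacting residues of each repeat, were co-expressed with matching RNA elements from a centromeric plasmid in strain YBZ-1, which carries a LexA–MS2 coat fusion and a HIS3 reporter. Transformants grew for four days on SC-Leu (input) or on SC-Leu-His + 0.5 mM 3-AT (selection), and the repeat regions were PCR-amplified and Illumina-sequenced. The interaction score is the log change in variant frequency from input to selection. That logarithm is base 2, with a pseudocount of 1 where a variant was absent.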
# PUM1 PUF domain R3-VRM = PUM1 PUF domain R3-VRM (Homo sapiens, UniProt Q14671 828-1176, C935V;Q939M)
# Summary of the method: as §1
# PUM1 PUF domain R3-MRI = PUM1 PUF domain R3-MRI (Homo sapiens, UniProt Q14671 828-1176, C935M;Q939I)
# Summary of the method: as §1
# PUM1 PUF domain R5-SDE = PUM1 PUF domain R5-SDE (Homo sapiens, UniProt Q14671 828-1176, C1007S;R1008D;Q1011E)
# Summary of the method: as §1
# PUM1 PUF domain R4-WSW = PUM1 PUF domain R4-WSW (Homo sapiens, UniProt Q14671 828-1176, N971W;H972S;Q975W)
# Summary of the method: as §1
# PUM1 PUF domain R4-QHR = PUM1 PUF domain R4-QHR (Homo sapiens, UniProt Q14671 828-1176, N971Q;Q975R)
# Summary of the method: as §1
# PUM1 PUF domain R4-RMG = PUM1 PUF domain R4-RMG (Homo sapiens, UniProt Q14671 828-1176, N971R;H972M;Q975G)
# Summary of the method: as §1
# PUM1 PUF domain R8-TWR = PUM1 PUF domain R8-TWR (Homo sapiens, UniProt Q14671 828-1176, N1122T;Y1123W;Q1126R)
# Summary of the method: as §1
# PUM1 PUF domain R5-RKE = PUM1 PUF domain R5-RKE (Homo sapiens, UniProt Q14671 828-1176, C1007R;R1008K;Q1011E)
# Summary of the method: as §1
# PUM1 PUF domain R5-PYF = PUM1 PUF domain R5-PYF (Homo sapiens, UniProt Q14671 828-1176, C1007P;R1008Y;Q1011F)
# Summary of the method: as §1
sequence,measurement,setting,value
GGCUAGAACUAGUGGAUCCCCCGGCGCCCGGCGGCUCGAGCCCGGGUAAGUGUAAUUAGUCUGCAUGCCGCCGGGCGCCAUGCCUGCAGGUCGACUCUAGAAAACAUG,binding signal,PUM1 PUF domain R3-SRA,0.68 log2 enrichment (interaction score)
same,binding signal,PUM1 PUF domain R3-VRM,1.73 log2 enrichment (interaction score)
same,binding signal,PUM1 PUF domain R3-MRI,1.25 log2 enrichment (interaction score)
GGCUAGAACUAGUGGAUCCCCCGGCGCCCGGCGGCUCGAGCCCGGGUAAGUGUGAAUAGUCUGCAUGCCGCCGGGCGCCAUGCCUGCAGGUCGACUCUAGAAAACAUG,binding signal,PUM1 PUF domain R5-SDE,2.31 log2 enrichment (interaction score)
GGCUAGAACUAGUGGAUCCCCCGGCGCCCGGCGGCUCGAGCCCGGGUAAGUGUAUAUAGUCUGCAUGCCGCCGGGCGCCAUGCCUGCAGGUCGACUCUAGAAAACAUG,binding signal,PUM1 PUF domain R4-WSW,3.38 log2 enrichment (interaction score)
GGCUAGAACUAGUGGAUCCCCCGGCGCCCGGCGGCUCGAGCCCGGGUAAGUGUACAUAGUCUGCAUGCCGCCGGGCGCCAUGCCUGCAGGUCGACUCUAGAAAACAUG,binding signal,PUM1 PUF domain R4-QHR,2.26 log2 enrichment (interaction score)
same,binding signal,PUM1 PUF domain R4-WSW,2.13 log2 enrichment (interaction score)
GGCUAGAACUAGUGGAUCCCCCGGCGCCCGGCGGCUCGAGCCCGGGUAAGUGUAAGUAGUCUGCAUGCCGCCGGGCGCCAUGCCUGCAGGUCGACUCUAGAAAACAUG,binding signal,PUM1 PUF domain R3-SRA,3.65 log2 enrichment (interaction score)
same,binding signal,PUM1 PUF domain R3-VRM,1.15 log2 enrichment (interaction score)
same,binding signal,PUM1 PUF domain R3-MRI,5.12 log2 enrichment (interaction score)
GGCUAGAACUAGUGGAUCCCCCGGCGCCCGGCGGCUCGAGCCCGGGUAAGUGUAAAUAGUCUGCAUGCCGCCGGGCGCCAUGCCUGCAGGUCGACUCUAGAAAACAUG,binding signal,PUM1 PUF domain R4-RMG,2.77 log2 enrichment (interaction score)
same,binding signal,PUM1 PUF domain R4-WSW,4.02 log2 enrichment (interaction score)
same,binding signal,PUM1 PUF domain R3-SRA,3.83 log2 enrichment (interaction score)
same,binding signal,PUM1 PUF domain R3-VRM,3.67 log2 enrichment (interaction score)
same,binding signal,PUM1 PUF domain R8-TWR,4.94 log2 enrichment (interaction score)
GGCUAGAACUAGUGGAUCCCCCGGCGCCCGGCGGCUCGAGCCCGGGUAAGUGUCAAUAGUCUGCAUGCCGCCGGGCGCCAUGCCUGCAGGUCGACUCUAGAAAACAUG,binding signal,PUM1 PUF domain R5-RKE,3.39 log2 enrichment (interaction score)
GGCUAGAACUAGUGGAUCCCCCGGCGCCCGGCGGCUCGAGCCCGGGUAAGCGUAAAUAGUCUGCAUGCCGCCGGGCGCCAUGCCUGCAGGUCGACUCUAGAAAACAUG,binding signal,PUM1 PUF domain R8-TWR,5.17 log2 enrichment (interaction score)
GGCUAGAACUAGUGGAUCCCCCGGCGCCCGGCGGCUCGAGCCCGGGUAAGUGUUAAUAGUCUGCAUGCCGCCGGGCGCCAUGCCUGCAGGUCGACUCUAGAAAACAUG,binding signal,PUM1 PUF domain R5-PYF,2.41 log2 enrichment (interaction score)
same,binding signal,PUM1 PUF domain R5-RKE,3.74 log2 enrichment (interaction score)

# — paper PMC8384837, “Expanding the binding specificity for RNA recognition by a PUF domain”
